# Measured values reported in PubChem BioAssay.
# Activity calls are given as the source filed them.
# Assays:
# [1] = test system: Human papillomavirus type 1a protein E7 (residues 44-93); test: HPV1a E7 fragment binders on microarrays, primary screen, biochemical, small-molecule microarray, residues 44-93, 635 nm fluorescence (AID 1108); conditions: small-molecule microarray binding, fluorescence 635 nm; higher = more signal;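 note: E7 fragment applied at 1 µg/mL in TBST for 1 h at 4 C; score combines spot fluorescence with its signal to noise ratio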
# [2] = modulators of HCV replicon luciferase signal, primary screen, HCV replication inhibitor project, Huh7 cells, luciferase reporter (AID 1109); conditions: 48 h, higher = more signal;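 note: huh7 hepatoma cells harbouring a luciferase neomycin HCV replicon reporter; luciferase luminescence as measure of HCV replicon replication; test concentration not given here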
# [3] = target: Left-right determination factor 2 (Homo sapiens) (UniProt O00292); test: LEFTY2 binders on small-molecule microarrays, primary screen, biochemical, small-molecule microarray, 635 nm fluorescence scan (AID 1110); conditions: LEFTY2 binding, higher = more signal
# Sequence of Left-right determination factor 2 (Homo sapiens) (O00292 whole entry, looked up): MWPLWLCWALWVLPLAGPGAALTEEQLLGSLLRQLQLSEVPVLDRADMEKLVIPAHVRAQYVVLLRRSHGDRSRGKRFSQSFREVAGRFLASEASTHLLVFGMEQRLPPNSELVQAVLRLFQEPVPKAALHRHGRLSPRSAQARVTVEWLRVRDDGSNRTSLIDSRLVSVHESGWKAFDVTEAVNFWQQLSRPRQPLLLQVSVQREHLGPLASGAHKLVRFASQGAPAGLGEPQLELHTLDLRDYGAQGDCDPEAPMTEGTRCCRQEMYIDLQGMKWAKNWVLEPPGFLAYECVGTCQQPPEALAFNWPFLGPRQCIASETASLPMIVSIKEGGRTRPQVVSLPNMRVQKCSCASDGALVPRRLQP
# [4] = target: Calmodulin-1 (Homo sapiens) (UniProt P0DP23); test: CALM1 binders on microarrays, EGTA buffer, profiling panel, biochemical, small-molecule microarray, Cy5-labelled CALM1 (AID 1111); conditions: Cy5-CALM1 binding fluorescence, higher = more signal;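 note: labelled calmodulin applied in Tris saline Tween buffer holding calcium plus EGTA and DTT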
# [5] = target: Calmodulin-1 (Homo sapiens) (UniProt P0DP23); test: calcium-bound CALM1 binders on microarrays, profiling panel, artefact control for SMM control-protein annotation, biochemical, small-molecule microarray, Cy5-labelled CALM1, plus calcium (AID 1112); conditions: Cy5-CALM1 binding fluorescence, higher = more signal;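 note: score merges spot fluorescence with signal to noise from triplicate slides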
# [6] = small-molecule microarray binders of probe aWnt5a, primary screen, biochemical, biotinylated probe, 635/667 nm fluorescence (AID 1113); conditions: higher = more signal;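 note: score merges 667 nm fluorescence intensity with signal-to-noise per printed feature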
# [7] = small-molecule microarray binders of probe aShh, primary screen, biochemical, biotinylated probe, 635/667 nm fluorescence (AID 1114); conditions: higher = more signal;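 note: probe is biotin-labelled aShh protein from a stem cell growth factor screen; measures binding of labelled protein to compounds printed on the slide; score merges feature fluorescence at 667 nm with signal-to-noise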
# [8] = small-molecule microarray binders of probe aNog, primary screen, biochemical, biotinylated probe, 635/667 nm fluorescence (AID 1115); conditions: higher = more signal;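 note: probe is biotinylated aNog protein used at 0.15 µg/mL for 1 h at 4 C; z-score combines 667 nm fluorescence of each spot with its signal to noise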
# [9] = target: Torsin-1A-interacting protein 1 (Homo sapiens) (UniProt Q5JTV8); test: LAP1 binders from COS7 cell lysate, primary screen, small-molecule microarray, 635/667 nm fluorescence (AID 1116); conditions: COS7-hLAP1 lysate binding, 635 nm fluorescence, higher = more signal
# Sequence of Torsin-1A-interacting protein 1 (Homo sapiens) (Q5JTV8 whole entry, looked up): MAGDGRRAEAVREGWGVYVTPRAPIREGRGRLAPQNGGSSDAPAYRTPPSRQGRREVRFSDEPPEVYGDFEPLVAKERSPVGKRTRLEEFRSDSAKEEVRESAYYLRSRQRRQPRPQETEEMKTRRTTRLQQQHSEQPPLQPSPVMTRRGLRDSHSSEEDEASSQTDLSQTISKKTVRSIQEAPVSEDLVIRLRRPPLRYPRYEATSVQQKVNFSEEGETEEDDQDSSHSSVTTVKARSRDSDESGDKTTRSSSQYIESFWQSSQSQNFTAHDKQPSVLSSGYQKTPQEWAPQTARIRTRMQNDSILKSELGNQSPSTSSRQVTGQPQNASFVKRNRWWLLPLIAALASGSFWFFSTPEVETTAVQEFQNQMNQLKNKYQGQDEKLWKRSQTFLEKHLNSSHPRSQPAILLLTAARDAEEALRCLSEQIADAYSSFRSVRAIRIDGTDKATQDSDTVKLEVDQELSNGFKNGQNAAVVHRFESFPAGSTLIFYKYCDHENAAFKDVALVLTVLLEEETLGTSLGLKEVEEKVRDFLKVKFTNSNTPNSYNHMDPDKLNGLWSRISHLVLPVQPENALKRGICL
# [10] = target: Alpha-bungarotoxin (Bungarus multicinctus) (UniProt P60615); test: alpha-bungarotoxin binders on microarray, profiling panel, artefact control for SMM control protein annotation, biochemical, small-molecule microarray, Alexa647 label, 635/667 nm fluorescence (AID 1117); conditions: alpha-BTX-A647 binding fluorescence, higher = more signal
# Sequence of Alpha-bungarotoxin (Bungarus multicinctus) (P60615 whole entry, looked up): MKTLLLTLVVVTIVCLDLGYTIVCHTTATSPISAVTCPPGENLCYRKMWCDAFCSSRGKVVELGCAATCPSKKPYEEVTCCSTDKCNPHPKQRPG
# [11] = target: Albumin (Bos taurus) (UniProt P02769); test: bovine serum albumin binders on microarray, profiling panel, artefact control for SMM control protein annotation, biochemical, small-molecule microarray, Alexa647 label, 635/667 nm fluorescence (AID 1118); conditions: BSA-A647 binding, fluorescence 635 nm, higher = more signal;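 note: score merges 667 nm emission intensity and signal-to-noise per printed compound spot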
# Sequence of Albumin (Bos taurus) (P02769 whole entry, looked up): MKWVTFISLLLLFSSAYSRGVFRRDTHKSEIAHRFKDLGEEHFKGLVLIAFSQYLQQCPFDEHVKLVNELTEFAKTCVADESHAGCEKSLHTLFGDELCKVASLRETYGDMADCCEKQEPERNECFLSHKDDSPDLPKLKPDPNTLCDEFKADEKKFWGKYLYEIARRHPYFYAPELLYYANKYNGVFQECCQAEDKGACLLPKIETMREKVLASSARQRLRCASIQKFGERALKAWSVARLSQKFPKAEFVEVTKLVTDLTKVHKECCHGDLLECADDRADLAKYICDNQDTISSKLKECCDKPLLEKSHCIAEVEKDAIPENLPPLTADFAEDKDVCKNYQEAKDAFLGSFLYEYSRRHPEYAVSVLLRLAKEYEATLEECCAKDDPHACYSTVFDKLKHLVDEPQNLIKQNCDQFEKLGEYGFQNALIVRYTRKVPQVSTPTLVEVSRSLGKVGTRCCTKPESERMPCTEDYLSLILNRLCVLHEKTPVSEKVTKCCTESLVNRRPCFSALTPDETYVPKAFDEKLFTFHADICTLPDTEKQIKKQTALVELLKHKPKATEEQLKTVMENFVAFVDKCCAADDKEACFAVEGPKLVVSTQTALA
# [12] = small-molecule microarray binders of probe aXIP, primary screen, biochemical, NeuroSMM set, 635/667 nm fluorescence (AID 1119); conditions: higher = more signal, called active from +8 up or from −8 down;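 note: probe is the protein aXip251-270 applied at 1 µg/mL to compound-printed slides; binding of probe to printed compounds measured as 667 nm fluorescence plus signal to noise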
# [13] = small-molecule binders of probe aNOTCH3, primary screen, biochemical, small-molecule microarray, 635/667 nm fluorescence (AID 1120); conditions: higher = more signal;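 note: probe is a biotin-tagged antibody raised against NOTCH3 rather than NOTCH3 protein; score merges spot fluorescence near 667 nm with spot signal to noise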
# [14] = small-molecule binders of probe aNOTCH2, primary screen, biochemical, small-molecule microarray, 635/667 nm fluorescence (AID 1121); conditions: higher = more signal;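 note: score merges feature fluorescence read at 667 nm with its signal to noise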
# [15] = target: Carbonic anhydrase 2 (Homo sapiens) (UniProt P00918); test: CAII small-molecule binders, profiling panel, biochemical, small-molecule microarray, Alexa647-labelled CAII (AID 1122); conditions: CAII-A647 binding fluorescence, higher = more signal
# [16] = COS7 lysate on small-molecule microarray, probe aHis, 635 nm (AID 1123); conditions: COS7 cell lysate, fluorescence, higher = more signal;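 note: z-score combines 667nm fluorescence intensity with signal-to-noise per printed compound spot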
# [17] = compound binding in COS7 lysate, probe aLAP1, primary screen, cell lysate, small-molecule microarray (AID 1124); conditions: probe aLAP1, fluorescence, higher = more signal;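 note: lysate comes from COS7 cells expressing LAP1 and is applied at 0.3 µg/mL; score merges spot fluorescence near 667 nm with signal-to-noise over triplicate slides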
# [18] = test system: Sam68 (KHDRBS1); test: Sam68 small-molecule binders, primary screen, biochemical, small-molecule microarray, 635 nm fluorescence (AID 1125); conditions: small-molecule microarray binding, higher = more signal;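 note: score merges 667 nm channel intensity with signal to noise over triplicate slides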
# [19] = test system: Chordin-like protein 2 (CHRDL2); test: CHRDL2 small-molecule binders, primary screen, biochemical, small-molecule microarray, 635 nm fluorescence (AID 1126); conditions: small-molecule microarray binding, fluorescence 635 nm; higher = more signal;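 note: printed compound slides probed with Chrdl2 protein at 4 µg/mL for 1 h at 4 C; score merges 667 nm emission intensity with signal to noise over three replicate slides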
# [20] = target: Concanavalin-A (Canavalia ensiformis) (UniProt P02866); test: ConA small-molecule binders, primary screen, artefact control for SMM control protein annotation, biochemical, small-molecule microarray, Alexa647 label, 635 nm (AID 1127); conditions: ConA-A647 binding fluorescence, higher = more signal;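 note: z combines 667 nm emission intensity with signal-to-noise across three replicate slides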
# Sequence of Concanavalin-A (Canavalia ensiformis) (P02866 whole entry, looked up): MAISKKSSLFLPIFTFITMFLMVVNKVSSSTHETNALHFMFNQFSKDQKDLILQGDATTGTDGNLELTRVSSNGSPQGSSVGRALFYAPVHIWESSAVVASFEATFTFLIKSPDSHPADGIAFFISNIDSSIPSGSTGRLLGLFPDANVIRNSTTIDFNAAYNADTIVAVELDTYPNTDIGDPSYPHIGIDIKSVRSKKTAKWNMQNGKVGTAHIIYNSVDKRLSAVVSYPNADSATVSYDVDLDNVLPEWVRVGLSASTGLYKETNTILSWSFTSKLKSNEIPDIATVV
SMILES,composite z-score [1],z-score [2],composite z-score [3],composite z-score [4],composite z-score [5],composite z-score [6],composite z-score [7],composite z-score [8],composite z-score [9],composite z-score [10],composite z-score [11],composite Z-score [12],composite z-score [13],composite z-score [14],composite z-score [15],composite z-score [16],composite z-score [17],composite z-score [18],composite z-score [19],composite z-score [20]
O=C1C[C@@H](O)[C@@H](O)[C@@H]2[C@@H]3C(=O)N(Cc4ccc5c(c4)OCO5)C(=O)[C@@H]3CC[C@@H]12,-0.0301,-0.644,0.796,-0.504,-0.56,-0.0405,0.0278,-0.239,0.441,0.0541,0.295,0.856 (inactive),-0.0146,-0.0938,0.229,0.0971,-0.0553,0.507,0.558,0.492
CCOC(=O)C1=CCC(c2cc3ccccc3[nH]2)NC1 (stereo not given),-0.192,-0.312,0.208,-0.219,0.19,0.0438,0.204,0.562,0.97,0.864,0.653,0.0894 (inactive),0.173,0.069,0.63,1.7,0.944,0.689,0.215,-0.668
C#C[C@@H](CC)O[Si](C#Cc1ccc(Oc2ccccc2)cc1)(C(C)C)C(C)C,1.1,-0.715,0.341,-0.0885,-0.657,-0.0963,-0.0533,-0.254,0.368,0.0826,-0.109,0.317 (inactive),0.122,-0.11,0.535,0.476,0.339,1.3,0.234,0.218
CC(CCN1CCc2nc(-c3ccccc3)c(-c3ccccc3)cc2C1)=NO[C@H](C)c1cn([C@@H]2COC[C@H]2O)nn1,1.35,-0.883,0.0738,-0.307,-0.46,-0.0685,-0.0553,-0.025,0.438,0.872,0.156,-0.0135 (inactive),0.0864,-0.117,-0.089,0.507,0.222,1.31,0.0957,-0.411
CCOC(=O)NN=C1C[C@@H](O)[C@@H](O)[C@@H]2[C@@H]3C(=O)N(C4CCCCC4)C(=O)[C@@H]3CC[C@H]12,0.0361,-0.314,0.511,-0.101,-0.469,-0.128,0.199,-0.245,0.217,-0.177,0.801,-0.0662 (inactive),0.0242,-0.037,-0.0418,0.387,0.16,0.458,0.0341,0.357
CCOC(=O)[C@H](Cc1ccccc1)NC(=O)CCC1CC(OC(=O)NCc2ccc3c(c2)OCO3)CC2(CCCC(COC(=O)NCc3cccc(C(F)(F)F)c3)O2)O1 (stereo not given in full),0.547,-1.21,0.48,0.214,-0.286,-0.0792,0.108,0.205,0.251,0.0294,-0.0075,-0.944 (inactive),0.0224,-0.123,-0.106,0.287,-0.0375,0.843,0.393,0.546
